What all share (parameters): scale not given: direction of the effect not stated beside the values
Assay [1] has as its target Protein translocase subunit SecA (Escherichia coli (strain K12)) (UniProt P10408). Briefly: Assay to Identify E. coli SecA ATPase Inhibitors. Particulars: 30 µM. The class given is functional.
Assay [2] deals with T1, Ubiquitin-activating enzyme e1, putative (Leishmania donovani (strain BPK282A1)) (UniProt E9BSI1).
T1 sequence (whole entry): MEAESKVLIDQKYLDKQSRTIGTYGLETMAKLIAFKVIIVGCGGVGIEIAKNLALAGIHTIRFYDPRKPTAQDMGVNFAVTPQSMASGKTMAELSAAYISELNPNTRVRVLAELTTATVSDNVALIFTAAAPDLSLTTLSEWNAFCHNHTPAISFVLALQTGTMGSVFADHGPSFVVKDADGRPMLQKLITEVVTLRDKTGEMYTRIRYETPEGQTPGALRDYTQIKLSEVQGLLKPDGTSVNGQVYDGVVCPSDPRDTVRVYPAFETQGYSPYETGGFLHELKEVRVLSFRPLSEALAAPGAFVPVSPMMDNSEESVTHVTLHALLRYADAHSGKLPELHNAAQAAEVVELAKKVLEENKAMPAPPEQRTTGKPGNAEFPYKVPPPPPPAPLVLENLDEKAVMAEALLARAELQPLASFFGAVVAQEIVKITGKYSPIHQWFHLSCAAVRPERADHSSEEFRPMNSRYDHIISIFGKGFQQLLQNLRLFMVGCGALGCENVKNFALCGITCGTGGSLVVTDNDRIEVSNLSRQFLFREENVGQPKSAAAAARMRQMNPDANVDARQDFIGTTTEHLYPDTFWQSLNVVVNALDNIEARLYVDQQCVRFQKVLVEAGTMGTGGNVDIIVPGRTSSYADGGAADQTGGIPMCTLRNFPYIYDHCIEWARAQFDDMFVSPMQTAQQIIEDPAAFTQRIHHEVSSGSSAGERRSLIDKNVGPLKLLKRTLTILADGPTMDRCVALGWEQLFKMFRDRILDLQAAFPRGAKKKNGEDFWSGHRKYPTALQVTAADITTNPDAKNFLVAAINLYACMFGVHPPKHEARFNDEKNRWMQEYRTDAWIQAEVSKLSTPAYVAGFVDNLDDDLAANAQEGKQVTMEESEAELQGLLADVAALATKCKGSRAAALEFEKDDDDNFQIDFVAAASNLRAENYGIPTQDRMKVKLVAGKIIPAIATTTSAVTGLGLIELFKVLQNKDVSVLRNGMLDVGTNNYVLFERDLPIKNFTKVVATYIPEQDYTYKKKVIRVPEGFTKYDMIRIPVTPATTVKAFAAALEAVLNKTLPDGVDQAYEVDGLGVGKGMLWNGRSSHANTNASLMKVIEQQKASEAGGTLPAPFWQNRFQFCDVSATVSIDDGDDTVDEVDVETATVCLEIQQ
Kind of assay: Leishmania donovani Ubiquitin Activating Enzyme (LdE1). The class given is functional. Particulars: 30 µM.

The target in assay [3] is AMP-activated protein kinase, AMPK (Homo sapiens) (UniProt P54646+O43741+P54619+Q9UGJ0+Q9Y478+Q13131+Q9UGI9). Kind of assay: AMP-dependent Kinase enzyme assay. An in vitro enzyme assay that detects ADP turnover that is directly proportional to AMPK activity. This uses naive AMPK that is activated during the assay with MK-8722. It counts as functional. Particulars: 30 µM.

The target in assay [4] is Sialic acid-binding Ig-like lectin 9 (Homo sapiens) (UniProt Q9Y336). Briefly: Hs-Siglec9 ALPHAscreen SOP 20170721. Particulars: 10 µM. On the technique in general: Bead proximity is the source of the signal in Alpha formats.
A further assay deals with Trypanosoma cruzi. Briefly: Trypanosoma cruzi phosphomannomutase and mannose-1-phosphate guanylyltransferase assay. As to conditions: 10 µM. The class given is functional.
Assay [5] deals with T2, Arginase-2, mitochondrial (Homo sapiens) (UniProt P78540).
T2 sequence (whole entry): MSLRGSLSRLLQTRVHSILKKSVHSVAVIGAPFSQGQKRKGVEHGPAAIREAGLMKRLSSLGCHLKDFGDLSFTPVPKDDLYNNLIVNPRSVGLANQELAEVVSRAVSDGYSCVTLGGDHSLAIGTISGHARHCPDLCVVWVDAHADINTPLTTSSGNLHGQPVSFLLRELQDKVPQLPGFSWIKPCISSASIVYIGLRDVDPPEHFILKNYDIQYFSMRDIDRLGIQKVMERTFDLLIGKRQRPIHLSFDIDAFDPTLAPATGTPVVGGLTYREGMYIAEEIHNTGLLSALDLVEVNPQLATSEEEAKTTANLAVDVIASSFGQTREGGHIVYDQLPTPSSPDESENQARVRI
Kind of assay: in vitro enzyme assay to detect the production of urea directly proportional to the activity of Arginase II. Note: in the data most compounds retested in dose-response had high values. It counts as functional. As to conditions: 33.3 µM.

In assay [6] the target is T3, Proteasome subunit beta (Trypanosoma cruzi) (UniProt O96673).
T3 sequence (whole entry): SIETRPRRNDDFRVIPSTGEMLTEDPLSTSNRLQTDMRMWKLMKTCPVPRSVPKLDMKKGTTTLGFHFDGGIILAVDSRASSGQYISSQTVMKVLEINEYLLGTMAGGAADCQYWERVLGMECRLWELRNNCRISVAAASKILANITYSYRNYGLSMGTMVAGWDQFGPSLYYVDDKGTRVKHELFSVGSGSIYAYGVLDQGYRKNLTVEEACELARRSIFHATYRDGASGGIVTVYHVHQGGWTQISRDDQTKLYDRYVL
Kind of assay: Trypanosoma cruzi proteasome chymotrypsin-like activity (TcProtChymo) assay. Note: in the data most compounds retested in dose-response had high values. It counts as functional. Particulars: 9.37 µM.

For a further assay, the species on record is Homo sapiens. Briefly: To identify inhibition of the IFN signalling (Jak-Stat) pathway via expression of an eGFP reporter gene under the control of an IFN-stimulated response element (ISRE) containing MxA promoter. It counts as functional. Particulars: 30 µM. In general terms: Reporter assays use an easily measured gene product as a stand-in for the process of interest.

For assay [7], the target named is T4, Tyrosyl-tRNA synthetase, putative (Trypanosoma cruzi (strain CL Brener)) (UniProt Q4DSP6).
T4 sequence (whole entry): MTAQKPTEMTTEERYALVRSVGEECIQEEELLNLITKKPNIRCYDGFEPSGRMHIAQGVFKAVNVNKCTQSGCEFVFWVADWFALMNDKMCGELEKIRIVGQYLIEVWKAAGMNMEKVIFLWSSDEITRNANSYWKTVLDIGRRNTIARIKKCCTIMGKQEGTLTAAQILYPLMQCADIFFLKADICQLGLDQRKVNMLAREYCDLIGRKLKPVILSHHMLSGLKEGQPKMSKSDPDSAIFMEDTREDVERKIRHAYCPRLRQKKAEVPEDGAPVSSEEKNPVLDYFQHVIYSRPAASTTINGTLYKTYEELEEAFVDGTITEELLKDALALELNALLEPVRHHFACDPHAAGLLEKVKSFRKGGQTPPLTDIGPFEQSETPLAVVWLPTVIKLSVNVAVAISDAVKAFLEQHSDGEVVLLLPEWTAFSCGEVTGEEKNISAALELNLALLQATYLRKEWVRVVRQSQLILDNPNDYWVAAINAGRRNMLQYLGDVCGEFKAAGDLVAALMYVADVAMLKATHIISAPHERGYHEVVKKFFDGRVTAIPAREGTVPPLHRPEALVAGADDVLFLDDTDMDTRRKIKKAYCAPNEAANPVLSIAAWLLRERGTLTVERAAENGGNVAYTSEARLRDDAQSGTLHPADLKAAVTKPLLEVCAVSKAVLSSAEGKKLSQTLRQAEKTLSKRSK
Kind of assay: Trypanosoma cruzi tyrosyl tRNA synthetase (TcYRS) _High Tyrosine SOP. Note: in the data most compounds retested in dose-response had high values. Particulars: 30 µM. The class given is functional.

The target in assay [8] is T4, Tyrosyl-tRNA synthetase, putative (Trypanosoma cruzi (strain CL Brener)). Briefly: Trypanosoma cruzi tyrosyl tRNA synthetase (TcYRS) SOP. It counts as functional. As to conditions: 30 µM.
Assay [9] concerns the target Chromo domain-containing protein 1 (Saccharomyces cerevisiae (strain ATCC 204508 / S288c) (Baker's yeast)) (UniProt P32657). Kind of assay: ScCHD-1 Enzyme Inhibition Assay. Note: in the data most compounds retested in dose-response had high values. It counts as functional. Particulars: 30 µM.

For part of these data: Results with a measured potency or affinity are listed apart.

Chromo domain-containing protein 1 (Saccharomyces cerevisiae (strain ATCC 204508 / S288c) (Baker's yeast)), sequence (P32657 whole entry, the tested form may be a part): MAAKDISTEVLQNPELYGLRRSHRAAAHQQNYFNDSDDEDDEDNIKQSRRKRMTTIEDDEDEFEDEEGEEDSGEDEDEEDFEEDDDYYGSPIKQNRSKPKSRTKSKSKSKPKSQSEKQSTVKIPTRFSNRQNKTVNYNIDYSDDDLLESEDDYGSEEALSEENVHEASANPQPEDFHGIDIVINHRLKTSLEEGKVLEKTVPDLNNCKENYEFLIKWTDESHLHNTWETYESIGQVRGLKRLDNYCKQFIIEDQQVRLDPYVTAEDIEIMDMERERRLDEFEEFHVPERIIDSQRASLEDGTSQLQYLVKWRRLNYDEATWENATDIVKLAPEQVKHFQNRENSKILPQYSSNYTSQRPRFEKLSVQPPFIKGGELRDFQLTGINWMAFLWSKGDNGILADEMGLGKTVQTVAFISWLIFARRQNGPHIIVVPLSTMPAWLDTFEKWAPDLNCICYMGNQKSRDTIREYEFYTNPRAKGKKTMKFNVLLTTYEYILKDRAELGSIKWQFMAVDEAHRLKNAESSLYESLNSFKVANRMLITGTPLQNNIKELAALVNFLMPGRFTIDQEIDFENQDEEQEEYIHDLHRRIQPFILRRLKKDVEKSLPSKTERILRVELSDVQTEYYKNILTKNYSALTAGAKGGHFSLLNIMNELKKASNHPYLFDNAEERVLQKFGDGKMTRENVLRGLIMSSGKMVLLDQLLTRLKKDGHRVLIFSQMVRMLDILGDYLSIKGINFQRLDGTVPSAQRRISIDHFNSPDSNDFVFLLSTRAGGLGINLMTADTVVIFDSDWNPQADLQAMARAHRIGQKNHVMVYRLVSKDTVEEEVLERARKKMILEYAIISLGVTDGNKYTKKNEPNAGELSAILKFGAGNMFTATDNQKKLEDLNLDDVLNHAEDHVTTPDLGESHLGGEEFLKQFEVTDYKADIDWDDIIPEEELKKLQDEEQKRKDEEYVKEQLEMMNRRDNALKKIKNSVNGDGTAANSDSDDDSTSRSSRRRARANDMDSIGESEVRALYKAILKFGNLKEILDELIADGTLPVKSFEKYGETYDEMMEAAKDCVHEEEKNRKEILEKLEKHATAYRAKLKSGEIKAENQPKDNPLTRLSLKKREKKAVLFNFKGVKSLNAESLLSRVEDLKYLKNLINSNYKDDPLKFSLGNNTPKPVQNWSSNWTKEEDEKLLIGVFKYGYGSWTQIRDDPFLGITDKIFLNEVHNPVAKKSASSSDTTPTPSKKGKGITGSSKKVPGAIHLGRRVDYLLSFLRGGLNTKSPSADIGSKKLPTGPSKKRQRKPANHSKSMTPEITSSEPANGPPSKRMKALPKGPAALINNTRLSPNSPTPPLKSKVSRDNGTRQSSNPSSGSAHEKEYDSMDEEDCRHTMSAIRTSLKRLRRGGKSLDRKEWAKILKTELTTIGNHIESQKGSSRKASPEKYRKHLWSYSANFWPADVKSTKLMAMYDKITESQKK
Sialic acid-binding Ig-like lectin 9 (Homo sapiens), sequence (Q9Y336 whole entry): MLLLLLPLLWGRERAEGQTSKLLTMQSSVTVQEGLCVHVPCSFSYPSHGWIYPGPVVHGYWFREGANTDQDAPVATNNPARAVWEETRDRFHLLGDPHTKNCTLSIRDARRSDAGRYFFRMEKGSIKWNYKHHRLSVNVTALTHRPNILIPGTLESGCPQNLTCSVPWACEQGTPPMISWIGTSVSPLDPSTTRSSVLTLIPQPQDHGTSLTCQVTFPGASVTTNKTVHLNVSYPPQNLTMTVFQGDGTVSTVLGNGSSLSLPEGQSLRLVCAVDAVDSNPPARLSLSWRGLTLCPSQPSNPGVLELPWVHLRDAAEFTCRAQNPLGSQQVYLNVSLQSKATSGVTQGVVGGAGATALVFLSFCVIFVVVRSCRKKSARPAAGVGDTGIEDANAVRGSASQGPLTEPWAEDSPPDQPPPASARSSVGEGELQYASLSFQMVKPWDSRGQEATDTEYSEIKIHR
Protein translocase subunit SecA (Escherichia coli (strain K12)), sequence (P10408 whole entry): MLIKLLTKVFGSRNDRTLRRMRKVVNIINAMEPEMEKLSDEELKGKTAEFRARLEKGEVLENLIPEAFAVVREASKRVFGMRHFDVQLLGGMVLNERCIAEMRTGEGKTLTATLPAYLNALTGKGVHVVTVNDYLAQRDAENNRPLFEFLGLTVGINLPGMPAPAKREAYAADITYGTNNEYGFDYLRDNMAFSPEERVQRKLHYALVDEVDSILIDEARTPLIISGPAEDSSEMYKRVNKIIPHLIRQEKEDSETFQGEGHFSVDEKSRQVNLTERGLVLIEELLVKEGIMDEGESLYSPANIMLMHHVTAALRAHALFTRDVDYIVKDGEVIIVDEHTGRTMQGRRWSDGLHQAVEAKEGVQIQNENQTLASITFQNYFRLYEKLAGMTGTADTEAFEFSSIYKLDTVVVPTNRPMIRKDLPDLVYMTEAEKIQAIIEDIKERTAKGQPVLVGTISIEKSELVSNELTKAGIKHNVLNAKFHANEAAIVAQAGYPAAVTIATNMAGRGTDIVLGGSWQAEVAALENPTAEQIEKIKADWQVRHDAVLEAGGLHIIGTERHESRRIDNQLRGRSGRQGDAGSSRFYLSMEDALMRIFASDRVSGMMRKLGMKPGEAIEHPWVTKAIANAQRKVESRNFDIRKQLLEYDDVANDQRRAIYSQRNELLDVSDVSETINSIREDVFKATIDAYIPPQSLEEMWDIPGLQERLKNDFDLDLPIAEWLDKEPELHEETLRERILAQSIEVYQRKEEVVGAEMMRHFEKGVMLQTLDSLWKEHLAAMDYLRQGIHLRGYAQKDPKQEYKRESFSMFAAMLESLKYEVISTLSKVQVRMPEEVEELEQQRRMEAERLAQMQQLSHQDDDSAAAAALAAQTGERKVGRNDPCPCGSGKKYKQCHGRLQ

On to `Cn1nccc1C(=O)N1CCOC(Cc2cccnc2)C1` (centres undefined), for which the Percent Effect in assay [1] is -5.75%; in assay [2], 10.7%; in assay [3] it was -3.23%; in assay [4], 4.56%; with Trypanosoma cruzi, 5.91%; in [5] it was -3.03%. The Percent Effect in [6] was -4.85%; in the assay filed under Homo sapiens it was 7.36%; in assay [7] it was 6.38%; in assay [8], 16.7%; in assay [9] it was -7.31%.

Take `Cc1ccc(CNC(c2ccccc2)c2nccn2C)cc1C` (centres undefined): the Percent Effect in assay [1] was -0.655%; in assay [2], 18.9%; in [3], -5.59%; in assay [4], 9.13%; in the assay on Trypanosoma cruzi, 2.32%; in assay [5], -0.554%. In addition, the Percent Effect in assay [6] is 8.08%; in the assay listed under Homo sapiens it was 30.7%; in [7] it was 10.9%; in assay [8] it was 25.6%; in [9] it was -5.06%.

In the case of `Cc1nn(C)c2c(N3CCN(C(=O)c4ccccc4)CC3)ncnc12`, the Percent Effect in assay [1] was 1.93%; in [2], 9.33%; in assay [3] it was 2.69%; in assay [4], -1.85%; with Trypanosoma cruzi, -6.68%; in assay [5], -10.4%. The Percent Effect is 12% in [6]; 12.3% in the assay filed under Homo sapiens; 8.47% in assay [7]; 12.8% in assay [8]; -10.3% in [9].

Regarding `CCc1nc(NS(=O)(=O)c2ccc(C)cc2Cl)no1`, the Percent Effect in assay [1] is -5.01%; in assay [2] it was -2.67%; in [3], -2.5%; in assay [4], 11.5%; in the assay with Trypanosoma cruzi, 4.19%; in assay [5], 1.56%. In addition, the Percent Effect is -1.57% in [6]; -10.5% in the assay listed under Homo sapiens; 2.73% in [7]; 6.17% in [8]; -1.19% in assay [9].

In the case of `Cc1nc(C2CCCN(C(=O)c3ccc(Cn4cccn4)o3)C2)no1` (centres undefined), the Percent Effect is 0.739% in [1]; -5.2% in [2]; 2.21% in assay [3]; 1.09% in [4]; -2.43% in the assay with Trypanosoma cruzi; 5.34% in assay [5]. In addition, the Percent Effect is -4.9% in assay [6]; 10.9% in the assay listed under Homo sapiens; 3.88% in assay [7]; 0% in [8]; 0.66% in [9].

With `COCc1ccccc1CNc1cc(N2CCCC2CO)ncn1` (centres undefined), the Percent Effect in [1] was -4.86%; in [2], 18.2%; in [3], -4.12%; in [4], 3.3%; in the assay on Trypanosoma cruzi, -2.43%; in assay [5] it was 1.07%. The Percent Effect in assay [6] is 11.7%; in the assay filed under Homo sapiens, 7.92%; in assay [7], 5.83%; in assay [8], 19.5%; in assay [9] it was -6.07%.

In the case of `Cc1ccc(C(C)N(C)Cc2nc3c(cnn3C)c(=O)[nH]2)cc1` (centres undefined), the Percent Effect is 0.32% in [1]; 16.2% in assay [2]; -5.9% in assay [3]; 6.25% in assay [4]; 1.21% in the assay on Trypanosoma cruzi; 3.88% in assay [5]. Moreover, the Percent Effect in [6] was 15.8%; in the assay filed under Homo sapiens, 21.7%; in assay [7], 7.92%; in assay [8], 13.4%; in [9], -7.48%.

For the compound `O=C(CCC1CCCC1)NCCn1nc(C2CCNC2)c2nccnc21` (centres undefined), the Percent Effect in [1] was -2.79%; in assay [2] it was 12.2%; in [3], -13.6%; in assay [4], -8.06%; with Trypanosoma cruzi it was -6.52%; in [5], -5.34%. Moreover, the Percent Effect in assay [6] is 17.6%; in the assay filed under Homo sapiens, 23.6%; in assay [7], -3.23%; in [8] it was -3.9%; in [9] it was -19.5%.

`CN(Cc1ccc(OC(F)F)cc1)C(=O)CS(=O)(=O)c1ccc(Cl)cc1`: the Percent Effect is -4.93% in [1]; -2.7% in [2]; -0.333% in assay [3]; 6.3% in assay [4]; 8.49% in the assay with Trypanosoma cruzi; -1.91% in [5]. For the same compound, the Percent Effect is 0.345% in [6]; 3.29% in the assay listed under Homo sapiens; -5.82% in assay [7]; 0% in [8]; -1.75% in assay [9].

These data come from ChEMBL document CHEMBL3988442, “University of Dundee, Small-Polar-MMV Screening Library” (2021).
